Results with a measured potency or affinity are listed apart. Where a structure was tested more than once in an assay, its records may differ in their call. The source made the active and inactive calls.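 The calls were made as follows: active = EC50 of 10 µM or lower; inactive = EC50 above 10 µM or not measured.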 Where only a bound is given, the exact number is not on record here.

These results are taken from PubChem BioAssay AID588442 (The Scripps Research Institute Molecular Screening Center, 2011).

This experiment in a line: optical interference in Abeta FP readout, dose response, artefact control for IDE activator project, biochemical, fluorescence polarization (AID 588442). The conditions noted are these: FP artifact counterscreen, fluorescein-Abeta, no enzyme activity.
On to `C[n+]1c2cc(N)ccc2cc2ccc(N)cc21`, for which the concentration giving a half-maximal response (EC50) is 0.576 µM (active).
The result for `C#CCOCCOCCOCCNc1nc(N2CCN(C(=O)CCCCCCCCCCNC(=O)[C@H]([C@@H](C)CC)n3cc(CCCCCN)nn3)CC2)nc(N2CCN(C(=O)CCCCCCCCCCNC(=O)[C@H]([C@@H](C)CC)n3cc(CCCCN=C(N)N)nn3)CC2)n1` reads > 55.9 µM (inactive).
As for `C#CCOCCOCCOCCNc1nc(N2CCN(C(=O)CCCCCCCCCCNC(=O)Cn3cc(CCCCCN)nn3)CC2)nc(N2CCN(C(=O)CCCCCCCCCCNC(=O)[C@H]([C@@H](C)CC)n3cc(CCCCCN)nn3)CC2)n1`, the figure is > 55.9 µM (inactive).
As for `C#CCOCCOCCOCCNc1nc(N2CCN(C(=O)CCCCCCCCCCNC(=O)[C@H](CCCCN)n3cc(CCO)nn3)CC2)nc(N2CCN(C(=O)CCCCCCCCCCNC(=O)[C@H](CCCN=C(N)N)n3cc(C[C@@H](C)CC)nn3)CC2)n1`, the figure is > 55.9 µM (inactive); as for `C#CCOCCOCCOCCNc1nc(N2CCN(C(=O)CCCCCCCCCCNC(=O)Cn3cc(CCCCCN)nn3)CC2)nc(N2CCN(C(=O)CCCCCCCCCCNC(=O)[C@H](CO)n3cc(CCCSC)nn3)CC2)n1`, > 54.7 µM (inactive).
With `C#CCOCCOCCOCCNc1nc(N2CCN(C(=O)CCCCCCCCCCNC(=O)Cn3cc(C[C@@H](C)O)nn3)CC2)nc(N2CCN(C(=O)CCCCCCCCCCNC(=O)[C@H](CCCN=C(N)N)n3cc(C[C@@H](C)CC)nn3)CC2)n1`, the EC50 was > 55.9 µM (inactive).
The result for `C#CCOCCOCCOCCNc1nc(N2CCN(C(=O)CCCCCCCCCCNC(=O)[C@H](CO)n3cc(CCCSC)nn3)CC2)nc(N2CCN(C(=O)CCCCCCCCCCNC(=O)[C@H](CCCCN)n3cc(CCO)nn3)CC2)n1` reads > 55.9 µM (inactive).
